# Measurements: PubChem BioAssay
# The source made the active and inactive calls.
# What was measured:
# [1] = test system: Plasmodium falciparum Sir2 (PF13_0152, Sir2A); experiment: Plasmodium falciparum Sir2A binding compounds – biochemical, small-molecule microarray, 635 nm fluorescence, primary screen (AID 1098); settings: fluorescence 635 nm, higher = more signal;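 also: score merges spot fluorescence intensity with its signal-to-noise ratio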
# [2] = probe aDKK1 binding to arrayed compounds – biochemical, biotinylated probe, 635/667 nm fluorescence, primary screen (AID 1099); settings: small-molecule microarray, higher = more signal;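 also: score merges 667nm spot fluorescence with signal to noise across triplicate slides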
# [3] = probe aCHRDL2 binding to arrayed compounds – biochemical, biotinylated probe, 635/667 nm fluorescence, primary screen (AID 1100); settings: small-molecule microarray, higher = more signal
# [4] = change in splice reporter luminescence, either direction, cell-based, HEK293, spliceosome inhibition project, primary screen (AID 1101); settings: HEK293 splicing luciferase reporter, 24 h, higher = more signal, called active from +8 up or from −8 down;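 also: HEK293 cells carrying a splicing-competent luciferase reporter gene; test concentration not given here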
# [5] = target: Fibroblast growth factor 10 (Homo sapiens) (UniProt O15520); experiment: compounds binding fibroblast growth factor 10 – biochemical, small-molecule microarray, 635 nm fluorescence, primary screen (AID 1102); settings: FGF10 binding, fluorescence 635 nm, higher = more signal
# Sequence of Fibroblast growth factor 10 (Homo sapiens) (O15520 whole entry, looked up): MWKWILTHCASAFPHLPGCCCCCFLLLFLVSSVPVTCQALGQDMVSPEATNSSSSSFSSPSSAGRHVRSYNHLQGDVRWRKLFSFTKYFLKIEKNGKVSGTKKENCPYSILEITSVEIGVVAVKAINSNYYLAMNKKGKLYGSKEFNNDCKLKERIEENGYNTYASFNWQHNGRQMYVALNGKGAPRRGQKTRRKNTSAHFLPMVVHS
# [6] = test system: glycogen synthase kinase-3 (GSK3A per assay name; protocol says GSK3B); experiment: compounds binding glycogen synthase kinase-3 – biochemical, small-molecule microarray, 635 nm fluorescence, GSK3A, primary screen (AID 1103); settings: fluorescence 635 nm, higher = more signal; also: the record names both GSK3A and GSK3B
# [7] = target: Epidermal growth factor receptor (Homo sapiens) (UniProt P00533); experiment: compounds binding epidermal growth factor receptor – biochemical, small-molecule microarray, 635 nm fluorescence, primary screen (AID 1104); settings: EGFR binding, higher = more signal;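 also: score merges 667 nm emission intensity with spot signal to noise over triplicate slides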
# Sequence of Epidermal growth factor receptor (Homo sapiens) (P00533 whole entry, looked up): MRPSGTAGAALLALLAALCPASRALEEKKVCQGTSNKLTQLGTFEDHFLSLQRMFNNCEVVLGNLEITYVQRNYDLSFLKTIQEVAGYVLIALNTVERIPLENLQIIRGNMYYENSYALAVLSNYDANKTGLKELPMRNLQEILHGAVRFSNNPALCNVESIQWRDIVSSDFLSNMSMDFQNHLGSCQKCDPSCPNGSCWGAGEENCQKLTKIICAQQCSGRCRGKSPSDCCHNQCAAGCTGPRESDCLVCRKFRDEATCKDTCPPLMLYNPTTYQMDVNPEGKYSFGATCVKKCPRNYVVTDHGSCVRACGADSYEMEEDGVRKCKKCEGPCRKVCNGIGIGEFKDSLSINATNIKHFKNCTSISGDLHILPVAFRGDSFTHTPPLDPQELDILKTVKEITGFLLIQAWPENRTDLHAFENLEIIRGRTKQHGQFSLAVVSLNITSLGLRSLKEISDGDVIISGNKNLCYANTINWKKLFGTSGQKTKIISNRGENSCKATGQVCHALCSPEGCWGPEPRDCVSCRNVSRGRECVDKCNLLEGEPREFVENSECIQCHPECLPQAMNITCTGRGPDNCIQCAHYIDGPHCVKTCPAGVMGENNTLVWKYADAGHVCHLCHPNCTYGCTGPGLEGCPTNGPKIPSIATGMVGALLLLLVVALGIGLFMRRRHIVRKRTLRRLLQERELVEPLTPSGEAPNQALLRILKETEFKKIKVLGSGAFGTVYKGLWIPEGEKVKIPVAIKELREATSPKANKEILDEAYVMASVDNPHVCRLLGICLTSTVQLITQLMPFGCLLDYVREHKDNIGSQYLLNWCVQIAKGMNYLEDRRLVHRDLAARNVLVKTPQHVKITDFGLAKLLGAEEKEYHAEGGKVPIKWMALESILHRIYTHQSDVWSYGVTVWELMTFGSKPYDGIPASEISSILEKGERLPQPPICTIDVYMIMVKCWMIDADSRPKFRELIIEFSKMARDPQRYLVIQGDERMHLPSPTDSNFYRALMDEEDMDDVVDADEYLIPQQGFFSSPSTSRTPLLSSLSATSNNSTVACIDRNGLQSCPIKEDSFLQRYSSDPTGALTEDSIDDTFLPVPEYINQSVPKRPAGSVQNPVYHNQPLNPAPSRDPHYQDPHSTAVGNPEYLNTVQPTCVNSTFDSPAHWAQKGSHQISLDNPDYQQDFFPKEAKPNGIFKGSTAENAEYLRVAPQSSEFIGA
# [8] = target: Follistatin-related protein 3 (Homo sapiens) (UniProt O95633); experiment: compounds binding follistatin-related protein 3 – biochemical, small-molecule microarray, 635 nm fluorescence, primary screen (AID 1105); settings: FSTL3 binding, higher = more signal;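 also: score merges emission near 667 nm and signal to noise per printed spot across three slides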
# Sequence of Follistatin-related protein 3 (Homo sapiens) (O95633 whole entry, looked up): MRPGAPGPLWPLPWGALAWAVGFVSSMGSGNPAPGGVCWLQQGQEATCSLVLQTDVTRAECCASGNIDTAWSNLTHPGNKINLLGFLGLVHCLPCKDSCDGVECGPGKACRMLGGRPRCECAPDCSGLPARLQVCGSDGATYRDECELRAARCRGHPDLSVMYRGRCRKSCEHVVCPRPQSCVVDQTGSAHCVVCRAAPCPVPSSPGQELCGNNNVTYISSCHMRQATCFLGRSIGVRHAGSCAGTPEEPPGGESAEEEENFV
# [9] = target: Dickkopf-related protein 1 (Homo sapiens) (UniProt O94907); experiment: small molecules binding DKK1 protein – biochemical, small-molecule microarray, 635 nm fluorescence scan, primary screen (AID 1106); settings: higher = more signal;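 also: score merges emission near 667 nm with signal to noise over three replicate slides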
# Sequence of Dickkopf-related protein 1 (Homo sapiens) (O94907 whole entry, looked up): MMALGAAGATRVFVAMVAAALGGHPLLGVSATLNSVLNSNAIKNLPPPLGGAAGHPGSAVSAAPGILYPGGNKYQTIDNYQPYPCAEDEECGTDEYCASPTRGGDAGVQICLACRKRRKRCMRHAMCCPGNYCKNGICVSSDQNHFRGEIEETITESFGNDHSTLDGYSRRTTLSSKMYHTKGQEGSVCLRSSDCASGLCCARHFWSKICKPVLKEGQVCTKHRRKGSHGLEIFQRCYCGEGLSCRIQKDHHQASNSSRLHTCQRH
# [10] = test system: Inhibin beta A chain (activin A); experiment: small molecules binding activin A – biochemical, small-molecule microarray, 635 nm fluorescence scan, primary screen (AID 1107); settings: INHBA, higher = more signal;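 also: mouse activin A protein probed at 4.33 µg/mL on printed slides; score merges bound-protein fluorescence near 667 nm with spot signal-to-noise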
# [11] = test system: Human papillomavirus type 1a protein E7 (residues 44-93); experiment: small molecules binding HPV E7 44-93 – biochemical, small-molecule microarray, residues 44-93, 635 nm fluorescence, primary screen (AID 1108); settings: fluorescence 635 nm, higher = more signal;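 also: E7 fragment applied at 1 µg/mL in TBST for 1 h at 4 C; score combines spot fluorescence with its signal to noise ratio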
# [12] = hepatitis C replication reporter changes, two-sided – Huh7 cells, luciferase reporter, HCV replication inhibitor project, primary screen (AID 1109); settings: Huh7 HCV replicon luciferase reporter, 48 h; higher = more signal;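 also: huh7 hepatoma cells harbouring a luciferase neomycin HCV replicon reporter; luciferase luminescence as measure of HCV replicon replication; test concentration not given here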
# [13] = target: Left-right determination factor 2 (Homo sapiens) (UniProt O00292); experiment: small molecules binding LEFTY2 protein – biochemical, small-molecule microarray, 635 nm fluorescence scan, primary screen (AID 1110); settings: higher = more signal
# Sequence of Left-right determination factor 2 (Homo sapiens) (O00292 whole entry, looked up): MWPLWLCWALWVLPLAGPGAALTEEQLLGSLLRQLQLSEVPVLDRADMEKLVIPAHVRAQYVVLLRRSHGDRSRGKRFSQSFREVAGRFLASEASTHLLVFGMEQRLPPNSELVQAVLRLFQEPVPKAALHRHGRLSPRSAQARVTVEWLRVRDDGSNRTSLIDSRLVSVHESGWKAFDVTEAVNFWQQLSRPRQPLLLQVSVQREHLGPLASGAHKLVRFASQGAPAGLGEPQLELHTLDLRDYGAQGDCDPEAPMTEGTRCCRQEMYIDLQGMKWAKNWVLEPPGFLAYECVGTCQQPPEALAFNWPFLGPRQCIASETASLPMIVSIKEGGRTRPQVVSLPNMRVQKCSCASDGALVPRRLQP
# [14] = target: Calmodulin-1 (Homo sapiens) (UniProt P0DP23); experiment: small molecules binding calmodulin-1 with EGTA – biochemical, small-molecule microarray, Cy5-labelled CALM1, profiling panel (AID 1111); settings: Cy5-CALM1 binding fluorescence, higher = more signal;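 also: labelled calmodulin applied in Tris saline Tween buffer holding calcium plus EGTA and DTT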
# [15] = target: Calmodulin-1 (Homo sapiens) (UniProt P0DP23); experiment: small molecules binding Ca-loaded calmodulin-1 – biochemical, small-molecule microarray, Cy5-labelled CALM1, plus calcium, artefact control for SMM control-protein annotation, profiling panel (AID 1112); settings: Cy5-CALM1 binding fluorescence, higher = more signal;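 also: score merges spot fluorescence with signal to noise from triplicate slides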
# [16] = probe aWnt5a binding to arrayed compounds – biochemical, biotinylated probe, 635/667 nm fluorescence, primary screen (AID 1113); settings: small-molecule microarray, higher = more signal;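 also: score merges 667 nm fluorescence intensity with signal-to-noise per printed feature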
# [17] = probe aShh binding to arrayed compounds – biochemical, biotinylated probe, 635/667 nm fluorescence, primary screen (AID 1114); settings: small-molecule microarray, higher = more signal;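 also: probe is biotin-labelled aShh protein from a stem cell growth factor screen; measures binding of labelled protein to compounds printed on the slide; score merges feature fluorescence at 667 nm with signal-to-noise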
# [18] = probe aNog binding to arrayed compounds – biochemical, biotinylated probe, 635/667 nm fluorescence, primary screen (AID 1115); settings: small-molecule microarray, higher = more signal;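 also: probe is biotinylated aNog protein used at 0.15 µg/mL for 1 h at 4 C; z-score combines 667 nm fluorescence of each spot with its signal to noise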
# [19] = target: Torsin-1A-interacting protein 1 (Homo sapiens) (UniProt Q5JTV8); experiment: compound microarray binding of lysate hLAP1 – cell lysate, small-molecule microarray, COS7 lysate, 635/667 nm fluorescence, primary screen (AID 1116); settings: 635 nm fluorescence, higher = more signal
# Sequence of Torsin-1A-interacting protein 1 (Homo sapiens) (Q5JTV8 whole entry, looked up): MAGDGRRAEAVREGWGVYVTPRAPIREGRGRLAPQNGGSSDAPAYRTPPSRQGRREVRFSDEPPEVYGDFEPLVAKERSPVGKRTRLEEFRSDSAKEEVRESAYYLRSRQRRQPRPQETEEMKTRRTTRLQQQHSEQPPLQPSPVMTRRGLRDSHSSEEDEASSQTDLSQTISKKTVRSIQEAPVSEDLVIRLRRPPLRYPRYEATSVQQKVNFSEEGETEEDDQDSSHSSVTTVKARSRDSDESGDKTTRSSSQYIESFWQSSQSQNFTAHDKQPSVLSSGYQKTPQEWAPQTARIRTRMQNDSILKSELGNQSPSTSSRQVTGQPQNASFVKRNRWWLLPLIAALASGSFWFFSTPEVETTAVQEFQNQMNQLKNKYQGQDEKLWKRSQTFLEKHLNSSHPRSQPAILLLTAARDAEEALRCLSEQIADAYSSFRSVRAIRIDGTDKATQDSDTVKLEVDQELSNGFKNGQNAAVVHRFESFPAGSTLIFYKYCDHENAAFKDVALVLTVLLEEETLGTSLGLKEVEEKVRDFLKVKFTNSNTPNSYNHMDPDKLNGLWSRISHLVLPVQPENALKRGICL
# [20] = target: Alpha-bungarotoxin (Bungarus multicinctus) (UniProt P60615); experiment: compounds binding labelled alpha-BTX control protein – biochemical, small-molecule microarray, Alexa647 label, 635/667 nm fluorescence, artefact control for SMM control protein annotation, profiling panel (AID 1117); settings: alpha-BTX-A647 binding fluorescence, higher = more signal
# Sequence of Alpha-bungarotoxin (Bungarus multicinctus) (P60615 whole entry, looked up): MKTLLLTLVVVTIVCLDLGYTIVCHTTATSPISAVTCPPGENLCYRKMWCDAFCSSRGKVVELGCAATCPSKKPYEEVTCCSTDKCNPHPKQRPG
Structure (SMILES),composite z-score [1],composite z-score [2],composite z-score [3],z-score [4],composite z-score [5],composite z-score [6],composite z-score [7],composite z-score [8],composite z-score [9],composite z-score [10],composite z-score [11],z-score [12],composite z-score [13],composite z-score [14],composite z-score [15],composite z-score [16],composite z-score [17],composite z-score [18],composite z-score [19],composite z-score [20]
CCOC(=O)C1=CCC(c2cccc3ccccc23)N(S(=O)(=O)c2ccc(C)cc2)C1 (stereo not given),0.471,0.981,0.596,0.664 (inactive),0.279,0.912,0.385,0.681,-0.141,1.41,1.09,-0.874,0.0938,1.47,0.509,0.0763,0.203,0.276,0.871,1.3
CO[C@H]1O[C@H](CO)[C@@H](OC(=O)Nc2ccc(Oc3ccccc3)cc2)[C@H](OC(=O)Nc2ccccc2-c2ccccc2)[C@H]1OC(=O)Nc1ccccc1-c1ccccc1,1.35,0.542,0.748,2.76 (inactive),1.14,1.34,0.528,1.36,0.538,0.187,0.383,-3.97,0.975,2.09,-0.107,0.0676,0.11,0.786,1.77,2.98
COCCOC(=O)N1C(=O)[C@@]2(c3cc(C#CC4=CCCCC4)ccc31)[C@H](C(=O)NC[C@H](O)c1ccccc1)[C@H]1C(=O)O[C@H](c3ccccc3)[C@H](c3ccccc3)N1[C@@H]2c1ccc(OCCO)cc1,0.915,-0.18,0.226,-0.718 (inactive),1.29,1.28,0.483,1.37,0.817,0.49,1.41,-2.08,0.537,0.774,-0.206,0.0115,-0.279,0.165,1,1.28
COCCOC(=O)N1C(=O)[C@@]2(c3cc(C#CCC(C(=O)OC)C(=O)OC)ccc31)[C@H](C(=O)N1CCN(c3ncccn3)CC1)[C@H]1C(=O)O[C@H](c3ccccc3)[C@H](c3ccccc3)N1[C@@H]2c1ccc(O)cc1,1.25,0.2,0.733,-1.15 (inactive),0.589,0.845,0.279,0.698,0.0392,0.283,0.435,-0.513,0.394,1.22,0.601,0.0077,0.272,0.0574,0.518,1.71
CC(=O)NCCCC[C@@H]1NC(=O)[C@@H]2C[C@H](C(=O)NCc3ccc(F)cc3)[C@H](c3cccc(OCCO)c3)N2C1=O,1.02,0.0839,0.0979,0.281 (inactive),0.0733,-0.895,-0.148,-0.488,-0.047,0.101,0.843,-0.0901,-0.0566,-0.286,0.0377,-0.0836,0.0469,-0.183,0.436,-0.86
Cc1ccc(N2C(=O)c3ccccc3[C@@H](C(=O)NCC(F)(F)F)[C@@H]2c2ccc(CO)cc2)nc1,1.72,0.476,1.22,-1.08 (inactive),-1.15,-1.18,-2.69,-1.83,-1.69,-1.57,-2.16,0.643,-3.15,-1.65,-0.526,-0.226,-0.0626,-0.3,0.153,-1.81
C=CCc1cccc([C@@H]2[C@@H](C)CC[C@H]3C(=O)N4[C@H](c5cccc(CC=C)c5)[C@@H](C)CC[C@H]4C(=O)N23)c1,0.725,-0.0603,0.175,-1.34 (inactive),0.756,0.365,0.654,0.831,0.666,1.67,0.227,-3.5,1.09,0.254,-0.831,0.0893,0.0899,-0.216,0.373,1.88
COc1cc2c(cc1OC)CN(C(=O)[C@@H]1[C@H]3C(=O)O[C@H](c4ccccc4)[C@H](c4ccccc4)N3[C@H](c3ccccc3OCCO)[C@@]13C(=O)Nc1ccccc13)CC2,1.6,-0.682,-0.73,-0.239 (inactive),0.748,1.29,0.0883,0.317,-0.134,0.358,1.01,-2.02,0.187,0.421,0.234,0.213,-0.0213,0.0101,-0.345,2.07
COc1cccc([C@H]2N[C@H](C(=O)O)CC[C@@H]2C)c1,-0.406,-0.251,-0.136,-1.94 (inactive),-0.401,0.0602,0.194,0.0151,0.0655,0.282,0.0991,0.53,0.0589,0.0938,0.334,-0.131,-0.458,-0.339,0.0026,0.396
CCCC=C(CCC)[C@@H](NC(=O)c1ccccc1)c1ccccc1,-0.597,0.712,1.07,-0.0542 (inactive),-0.0829,-1.87,-0.292,-0.501,-0.0056,1.16,0.0084,-0.12,-0.621,0.323,1.09,-0.0299,0.217,0.766,-0.439,-0.445
Cc1ccc(S[C@]2(C(=O)NCCCN(C)C)CC(=O)N(Cc3ccccc3)[C@@H]2c2ccc(CO)cc2I)cc1,0.16,1.09,1.3,-1.81 (inactive),-0.347,-0.753,-1.12,-0.575,-1.37,1.35,0.544,-2.94,-0.941,0.453,0.728,-0.091,0.0756,1.09,0.0632,0.913
